The source of these data is PubChem BioAssay (NCATS).

Records with an inconclusive call do not appear. Unmarked numbers belong to inactive results. Calls of active or inactive are those of the source. Calls come from the whole dose curve; as a rule, active = well fitted curve in the direction sought with a large enough effect; inconclusive = small, poorly fitted or top-dose-only effect, or another doubt; inactive = no such curve, though single readings can be large; an effect the other way counts as inactive or inconclusive.

Assay [1] relates to Zika virus NS2B-NS3 protease. In words: Primary screen GU AMC qHTS for Zika virus inhibitors (AID 1347154).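 Note: 0% = no-inhibitor control and -100% = no-enzyme control; nearly all actives have a fitted effect of over 70% in size.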 In a few lines:
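Unlinked Zika NS2B hydrophilic domain–NS3 protease complex at 25 nM in 10 mM Tris-HCl pH 8.0, 0.01% Tween 20, with an AMC peptide substrate. Fluorescence change (340/450 nm) over 15 min at room temperature, normalized to controls, fitted to 4-parameter Hill.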
For orientation: qHTS replaces the single test concentration by a dilution series.

Assay [2] can be described thus: Counterscreen qHTS for small molecule stabilizers of the endoplasmic reticulum resident proteome: GLuc-NoTag assay (AID 1508627).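 For activity change, negative = inhibition: SH-SY5Y cells given compound then 100 nM thapsigargin to empty ER calcium; series mostly up to about 76 µM; 0% = thapsigargin alone and -100% = DMSO vehicle control.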 Note: potency is the fitted concentration of half-maximal effect. The gist of the method: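 SH-SY5Y cells stably expressing constitutively secreted GLuc without SERCaMP tag, exposed to compound for 19 hr, then to 100 nM thapsigargin for 4 hr at 37C. Medium luciferase was read by coelenterazine luminescence without lysis.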
In general terms: The purpose of a counterscreen is to sort out artefacts and off-target activity.

Assay [3] is described as follows: Confirmatory qHTS for small molecule stabilizers of the endoplasmic reticulum resident proteome: Secreted ER Calcium Modulated Protein (SERCaMP) assay (AID 1508628). Note: series mostly up to about 76 µM; % is set by controls: 0 for no effect and ±100 for the full control effect; nearly all actives have a fitted effect of over 40% in size. In a few lines:
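SH-SY5Y cells stably expressing GLuc-SERCaMP, treated 16 h with compound (primary 1.53, 7.67, 38.3 uM; confirmation 11 concentrations, up to 76.6 uM), then 100 nM thapsigargin for 4 h. Secreted Gaussia luciferase in medium read by coelenterazine luminescence.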

Assay [4] in a line: Cell Viability qHTS for small molecule stabilizers of the endoplasmic reticulum resident proteome (AID 1508629).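 Note: human SH-SY5Y neuroblastoma cells carrying the GLuc-SERCaMP reporter; compound exposure about 46 h in total before the viability read; % is set by controls: 0 for no effect and ±100 for the full control effect.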 The following applies: cell viability counter-screen, 100 nM thapsigargin for final 4 h.

As for `NCCc1ccccn1`, the Potency result in assay [1] was “inactive”.

Take `CC(C)C[C@H](NC(=O)[C@H](Cc1ccccc1)NC(=O)CNC(=O)[C@H](C)NC(=O)[C@@H](N)Cc1ccc(O)cc1)C(=O)O`: the results for the activity change, negative = inhibition in assay [1] and in assay [2] were 14.3% [at 6.83 µM] and 12% [at 9.46 µM], respectively. Moreover, in assay [3], the activity change, negative = decrease was 16.6% [at 9.4 µM]. Moreover, the max response in assay [4] was 9.07%.

In the case of `CN1C2CCC1CC(OC(c1ccc(F)cc1)c1ccc(F)cc1)C2` (stereo not drawn), the Potency entry in assay [1] was “inactive”. For the same compound, the Potency in assay [2] is 22.4 µM (active).

Regarding `COc1ccc2c(CCN)c[nH]c2c1`, in assay [1], the Potency entry is “inactive”.
